Reference: PubChem BioAssay (Tox21)
Where “and” joins values, the source holds several entries; their conditions need not be identical. Equal entries are not always repeated. Records with an inconclusive call do not appear. Values without a mark were called inactive. Calls of active or inactive are those of the source. Calls come from the whole dose curve; as a rule, active = well fitted cell-killing curve with a large enough effect in the repeat runs; inconclusive = weak or mixed curves, or effect the other way; inactive = flat fitted curve, though single readings scatter.

assay: qHTS RealTime-Glo MT Cell Viability Assay in HEK293 cells - 40 hour (AID 1224874); details: RealTime-Glo luminescence; max response: hits give low values; note: nearly all actives have a fitted effect of over 50% in size
From the text: U.S. Tox21 Program National Center for Advancing Translational Sciences [NCATS] NIH Chemical Genomics Center [NCGC] U.S. Environmental Protection Agency [EPA] National Institutes of Environmental Health Sciences [NIEHS] National Toxicology Program [NTP] U.S. Food and Drug Administration [FDA] Tox21 Assay Overview: Measure of cell viability is critical in the cell-base assay. Analysis of cell viability is necessary for the characterization of cell responses to cytotoxic drugs and environmental stress. A RealTime-Glo MT Cell Viability Assay to monitor cell viability in real time of continues cell culture during 40 hours of compound treatment was used to screen Tox21 10K library compounds in Hek293 cells. The RealTime-Glo MT Cell Viability Assay is a nonlytic, homogeneous, bioluminescent method to measure cell viability in real time using a simple, plate-based method. The assay involves adding NanoLuc luciferase and a cell-permeant prosubstrate to cells in culture. Viable cells reduce the proprietary prosubstrate to generate a substrate for NanoLuc luciferase. This substrate diffuses from cells into the surrounding culture medium, where it is rapidly used by the NanoLuc Enzyme to produce a luminescent signal. The signal correlates with the number of viable cells, making the assay well suited for cytotoxicity studies.
Tox21 Assay Protocol Summary: The mixture of Hek293 cell suspension and reagents were dispensed at 600cells/6 ul/well in 1536-well tissue culture treated black solid bottom plates using a Multidrop dispenser. After the assay plates were incubated at a 37 C/5% CO2 incubator for 5 hours, 23 nL of compounds dissolved in DMSO, positive and negative controls was transferred to the assay plate by a pintool work station. The plates were incubated at 37 C for 40 hours. The luminescence intensity were measured at 0h, 8h, 16h, 24h, 32h and 40h time points using ViewLux plate reader during compound treatment.
% is set by controls: 0 for no effect and ±100 for the full control effect; potency is the fitted concentration of half-maximal effect.

SMILES | max response | Potency
CCOC(=N)CC(=O)OCC | -25% | –
O=C(O)c1ccc(CO)o1 | -0.778% | –
CCCc1c(OCCCOc2ccc(OCC(=O)O)cc2)ccc(C(C)=O)c1O | -7.6% | –
CC(C)CCCCCCOC(=O)CCCCC(=O)OCCCCCCC(C)C | 0.314% | –
CC(C)c1nnc2ccc(-c3ocnc3-c3cc(F)ccc3F)cn12 | – | 19.5 µM (active)
C=CC(C)(O)CCCC(C)CCCC(C)CCCC(C)C (stereo not given) | 6.13% | –
CCCCCCCCCCCC(=O)[O][Sn]([CH2]CCC)([CH2]CCC)[O]C(=O)CCCCCCCCCCC | – | 7.56 µM (active)
O=C(CCCCCCC(=O)Nc1ccccc1)NO | – | 2.39 µM (active)
C1COCO1 | -1.05% | –
CC(=O)CC(c1ccc([N+](=O)[O-])cc1)c1c(O)c2ccccc2oc1=O (stereo not given) | -4.65% | –
CCOc1cc(N)c(Cl)cc1C(=O)NCC1CN(Cc2ccc(F)cc2)CCO1 (stereo not given) | – | 16.9 µM (active)
COc1cc2[nH]c(=O)[nH]c(=O)c2cc1OC | 1.95% | –
CNC(=O)N(c1ccccc1)c1ccccc1 | 10.9% | –
Cc1oncc1C(=O)Nc1ccc(C(F)(F)F)cc1 | 8.36% and -3.36% | –
CCC(C(=O)OCCN(CC)CC)c1ccccc1 (stereo not given) | 8.92% | –
CCC1(C)CC(=O)NC1=O (stereo not given) | 1.67% | –
CC(Cl)C(Cl)Cl (stereo not given) | -7.3% | –
CCOC(=O)[C@@H](C)Oc1ccc(Oc2nc3ccc(Cl)cc3o2)cc1 | – | 21.9 µM (active)
CCCCC(CC)COC(=O)COc1ccc(Cl)cc1C (stereo not given) | 14.7% | –
O=C(CCC1CCN(Cc2ccccc2)CC1)c1ccc2c(c1)NCCCC2 | – | 9.52 µM (active)

SMILES | max response | Potency
Nc1nc(Cl)nc2c1ncn2[C@@H]1O[C@H](CO)[C@@H](O)[C@@H]1F | – | 4.25 µM (active)
Cc1oc(C)c(C(=O)Nc2ccccc2)c1C | – | 24.5 µM (active)
Cc1ccc(/C=N/n2c(-c3ccccc3)csc2=S)cc1 | -0.419% | –
Nc1ccc(S(=O)(=O)O)cc1 | 0.165% | –
C/C=C(\C)C(=O)OCCC(C)CCC=C(C)C (stereo not given) | 5.27% | –
CCC(C)(C)C1CCC(O)CC1 (stereo not given) | 3.32% | –
CC(=O)Oc1ccc2c(c1)CC[C@@H]1[C@@H]2CC[C@]2(C)[C@@H](O)CC[C@@H]12 | – | 16.9 µM (active)
CN(C)CCOC1=Cc2ccccc2Sc2ccc(Cl)cc21 | -22.7% | –
Nc1ccc(C(=O)OCCCOC(=O)c2ccc(N)cc2)cc1 | – | 38.9 µM (active)
CC1CC(O)CC(C)(C)C1 (stereo not given) | -3.83% | –
C=C(C)C(=O)OCCOC(=O)CC(C)=O | 1.19% | –
CCCCC(=O)O[C@]1(C(=O)CO)CC[C@H]2[C@@H]3CCC4=CC(=O)CC[C@]4(C)[C@H]3[C@@H](O)C[C@@]21C | -24% | –
CCOC(=O)c1ccccc1C | -14.1% | –
O=S1OCCO1 | 21% | –
Nc1ccc(Cl)cc1[N+](=O)[O-] | 2.66% | –
CCCCCCOC(=O)C(C)C | 6.06% | –
CC(=O)Nc1ccccc1C | 1.18% | –
CC(=N\O)/C(C)=N/O | -18.2% | –
O=C(CCCN1CCC(O)(c2ccc(Br)cc2)CC1)c1ccc(F)cc1 | – | 10.7 µM (active)
CCCCN(CCCC)CCCOC(=O)c1ccc(N)cc1 | -19.3% | –
